Measured values published in PubChem BioAssay (NCATS).
Several values for one entry are separate records, joined by “and”; a condition that tells them apart may be missing. Equal values may be shown once. Results filed as inconclusive are left out. Some compounds were tested as several samples or in several runs, with calls that do not always agree. Activity calls are given as the source filed them. Unless noted, the call rests on the fitted dose curve.

What was measured:
[1] = AP1 Signaling Pathway (AID 357; active means well fitted curve in either direction with a large enough effect, not every such curve was filed as active; further: on the % scale 0 is the no-effect control and ±100 the full control effect); conditions: ME-180 AP-1-bla reporter, EGF-induced, beta-lactamase ratio, 5 h; at 38 µM (top of the series) unless noted
Method in brief: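 AP-1-bla ME-180 cells with beta-lactamase reporter under AP-1 response element, stimulated with EC50 EGF; compounds titrated, 5 hours at 37 degrees Celsius. CCF4 read at 460/530 nm ratio; positive and negative modulators judged by AC50.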

[2] = biological target: Cytochrome P450 1A2 (Homo sapiens) (UniProt P05177); experiment: p450-cyp1a2 (AID 410); further: potency means the concentration at half of the fitted maximal effect;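 on activity change, negative = inhibition: -100% = full effect of reference inhibitor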
Method in brief: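 20nM CYP1A2, 100uM Luciferin-ME (=Km), 100mM KPO4; cpd 10 min RT; +NADPH regen, 60 min RT; stop/detect 20 min; luminescence. Normalized to furafylline 57 uM = full inhibition.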

[3] = NFAT Signaling Pathway (AID 444; active means well fitted curve in either direction with a large enough effect, not every such curve was filed as active;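 further: carbachol stimulus at about its EC50 of 1 µM final; on the % scale 0 is the no-effect control and ±100 the full control effect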); conditions: Jurkat NFAT-bla M1, carbachol, beta-lactamase ratio, 5 h
Method in brief: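 Jurkat cells with NFAT-driven β-lactamase reporter and co-expressed M1 receptor, stimulated with carbachol (final 1 uM, ~EC50), compound titration, 5 h at 37 °C. CCF4 loaded 1 h at RT; 460/530 nm ratio gave %activity and AC50.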

[4] = biological target: Glucocorticoid receptor (Homo sapiens) (UniProt P04150); experiment: GR-GFP Redistribution (AID 450;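 active means compounds whose dose series gives a full or clear partial fitted curve of increased nuclear translocation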; further: potency means the concentration at half of the fitted maximal effect); conditions: U2OS GR-GFP nuclear translocation, laser cytometry, 2 h
[5] = biological target: Glucocorticoid receptor (Homo sapiens) (UniProt P04150); experiment: GR-EFC Redistribution (AID 451); conditions: CHO-K1 GR-EFC translocation, beta-gal luminescence, 2 h; further: potency means the concentration at half of the fitted maximal effect
Method in brief: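 CHO-K1 cells expressing nuclear EA and GR-ED fragments of b-gal; compounds titrated up to 46 uM final, 2 h at 37 C. GR nuclear translocation read as complemented b-gal luminescence after 1 h RT detection.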

[6] = biological target: Mitogen-activated protein kinase 10 (Mus musculus) (UniProt Q61831); experiment: JNK3 AlphaScreen Assay (AID 530; active means well fitted curve in either direction with a large enough effect, not every such curve was filed as active;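 further: kinase came from lysate of stimulated human HepG2 cells; signal reports phosphorylation of biotinylated GST-cJun 1-79 at Ser73 with 10 µM ATP; on the % scale 0 is the no-effect control and ±100 the full control effect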)
Method in brief: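 HepG2 lysate (IL-1b/TNFa pre-activated) + biotin-GST-cJun 1-79 + anti-pSer73 cJun; cpd titration, 15 min RT; ATP 10 uM start; Tris pH 7.6, MgCl2, DTT, vanadate; beads in EDTA buffer; AlphaScreen.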

[7] = Stat Signaling Pathway (AID 446; active means well fitted curve in either direction with a large enough effect, not every such curve was filed as active;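 further: ME-180 cervical cancer cells given 40 pM IL-6 alongside compound; SIE-controlled beta-lactamase reporter measured as 460/530 nm FRET emission ratio; on the % scale 0 is the no-effect control and ±100 the full control effect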); conditions: ME-180 (cervical carcinoma) SIE beta-lactamase reporter, IL-6 stimulated, 5 h; at 38 µM (top of the series) unless noted
Method in brief: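 FRET read-out (405 nm excitation, 460/530 nm emission) of a beta-lactamase reporter under a STAT-inducible element in ME-180 cervical carcinoma cells. Cells with compound receive 40 pM IL-6 for 5 h. Values are normalised to AC90 stimulation and AC90 JAK-inhibitor controls.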

[8] = Cell Viability - BJ (AID 421); conditions: BJ fibroblast viability, qHTS;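 further: potency means the concentration at half of the fitted maximal effect; cells exposed to compound for 40 hours at 37 °C before readout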
Method in brief: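 Cytotoxicity as drop in intracellular ATP (CellTiter-Glo, 20 min RT) after 40 hr compound exposure of BJ fibroblasts at 37 °C. Titrations scaled between DMSO and 100 uM tamoxifen, Hill-fitted for AC50.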

[9] = Cell Viability - Jurkat (AID 426;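 active means dose-dependent loss of cell ATP signal giving a full or clear fitted curve, ranked by lower potency value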;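 further: potency means the concentration at half of the fitted maximal effect; cells exposed to compound for 40 hours at 37 °C before ATP read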); conditions: qHTS
Method in brief: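 Luminescent ATP read-out (CellTiter-Glo, 20 min at room temperature) after 40 hr compound exposure at 37 °C of Jurkat E6-1 cells, 5000/well. Decreased ATP taken as cytotoxicity; AC50 from standard Hill equation.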

[10] = Cell Viability - Hek293 (AID 427;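 active means compounds whose dose-response curve shows a full or clear partial loss of cell viability, called from curve shape rather than a numeric limit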;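 further: potency means the concentration at half of the fitted maximal effect; cells exposed to compound for 40 hours at 37 °C before reading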); conditions: qHTS
Method in brief: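 Luminescent ATP content (CellTiter-Glo, 20 min at room temperature) was measured after a 40 hr, 37 °C compound exposure of HEK293 cells. AC50 values came from Hill-equation fits of qHTS concentration-response data normalized to DMSO and 100 uM tamoxifen.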

[11] = Cell Viability - HepG2 (AID 433); conditions: qHTS;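 further: potency means the concentration at half of the fitted maximal effect; potency for ATP loss meaning cytotoxicity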
Method in brief: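 HepG2 hepatocellular carcinoma cells (1500/well) were treated with compounds for 40 h at 37 °C in complete medium; intracellular ATP was read by CellTiter-Glo luminescence. Data were normalized to DMSO and 100 uM tamoxifen, and AC50 came from Hill fits.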

[12] = Cell Viability - MRC5 (AID 434); conditions: MRC5 lung fibroblast viability, qHTS;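 further: potency means the concentration at half of the fitted maximal effect; potency reflects cytotoxicity seen as loss of intracellular ATP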
Method in brief: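 ATP luminescence read-out (CellTiter-Glo, 20 min RT) after 40 hr, 37 °C compound exposure of 1500 MRC5 cells/well. Data normalized to DMSO (basal) and 100 uM tamoxifen (100% inhibition); AC50 from standard Hill equation.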

[13] = Cell Viability - SK-N-SH (AID 435); conditions: SK-N-SH neuroblastoma cell viability qHTS; further: potency means the concentration at half of the fitted maximal effect
Method in brief: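 SK-N-SH human neuroblastoma cells (1500/well) were exposed to compounds in complete medium for 40 h at 37 °C, and intracellular ATP was then measured by CellTiter-Glo luminescence. AC50 was taken from Hill fits, normalized to DMSO and 100 uM tamoxifen.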

[14] = Cell Viability - N2a (AID 540; active means well fitted curve in the direction sought with a large enough effect; an effect the other way counts as inactive or inconclusive;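 further: plate controls were DMSO alone for no effect and tamoxifen control for full effect; nearly all actives have a fitted effect of over 45% in size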)
Method in brief: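 N2a mouse neuroblastoma, 1500 cells/well, 5 hr settle; compound 40 hr, 37 °C; CellTiter-Glo 20 min RT; luminescence; Hill-fit AC50.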

[15] = Cell Viability - NIH 3T3 (AID 541; active means well fitted curve in the direction sought with a large enough effect; an effect the other way counts as inactive or inconclusive;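 further: plate controls were DMSO alone for no effect and tamoxifen positive control for full effect; nearly all actives have a fitted effect of over 25% in size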)
Method in brief: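 qHTS format; 40 hr compound exposure, 37 °C; CellTiter-Glo luminescence (cellular ATP) read-out after 20 min at RT. Decrease in ATP = cytotoxicity; AC50 from standard Hill fit.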

[16] = Cell Viability - HUV-EC-C (AID 542; active means well fitted curve in the direction sought with a large enough effect; an effect the other way counts as inactive or inconclusive; further: on the % scale 0 is the no-effect control and ±100 the full control effect; nearly all actives have a fitted effect of over 35% in size)
Method in brief: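 Luminescent ATP read-out (CellTiter-Glo, 20 min room temperature) after 40 hr compound treatment of HUV-EC-C cells at 37 °C. Concentration-response data fitted with the standard Hill equation to give AC50; tamoxifen and doxorubicin served as positive controls.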

[17] = Cell Viability - H-4-II-E (AID 543; active means well fitted curve in the direction sought with a large enough effect; an effect the other way counts as inactive or inconclusive; further: on the % scale 0 is the no-effect control and ±100 the full control effect; nearly all actives have a fitted effect of over 35% in size)
Method in brief: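 qHTS, rat hepatoma H-4-II-E, 1500 cells/well; 40 hr compound exposure, 37 °C; CellTiter-Glo ATP luminescence after 20 min RT; AC50 by standard Hill fit.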

[18] = Cell Viability - SH-SY5Y (AID 544; active means well fitted curve in the direction sought with a large enough effect; an effect the other way counts as inactive or inconclusive;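 further: 0% = DMSO alone and -100% = 100 µM tamoxifen; nearly all actives have a fitted effect of over 55% in size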)
Method in brief: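 SH-SY5Y, 1500 cells/well, 5 hr pre-incubation 37 °C; cpd 40 hr 37 °C; CellTiter-Glo 20 min RT; luminescence (ATP) read. qHTS concentration-response, Hill fit → AC50. Tamoxifen, doxorubicin as positive controls.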

[19] = Cell Viability - Renal Proximal Tubule (AID 545; active means well fitted curve in the direction sought with a large enough effect; an effect the other way counts as inactive or inconclusive;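 further: 0% = DMSO only and -100% = 100 µM tamoxifen; nearly all actives have a fitted effect of over 40% in size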)
Method in brief: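 Primary rat renal proximal tubule cells (1000/well) were treated with compounds for 40 hr at 37 °C in complete medium. Intracellular ATP was measured by CellTiter-Glo luminescence, and AC50 values came from Hill-equation fits of concentration-response data.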

[20] = at 38 µM (top of the series) unless noted

Sequence of Glucocorticoid receptor (Homo sapiens) (P04150 whole entry, looked up, the tested form may be a part): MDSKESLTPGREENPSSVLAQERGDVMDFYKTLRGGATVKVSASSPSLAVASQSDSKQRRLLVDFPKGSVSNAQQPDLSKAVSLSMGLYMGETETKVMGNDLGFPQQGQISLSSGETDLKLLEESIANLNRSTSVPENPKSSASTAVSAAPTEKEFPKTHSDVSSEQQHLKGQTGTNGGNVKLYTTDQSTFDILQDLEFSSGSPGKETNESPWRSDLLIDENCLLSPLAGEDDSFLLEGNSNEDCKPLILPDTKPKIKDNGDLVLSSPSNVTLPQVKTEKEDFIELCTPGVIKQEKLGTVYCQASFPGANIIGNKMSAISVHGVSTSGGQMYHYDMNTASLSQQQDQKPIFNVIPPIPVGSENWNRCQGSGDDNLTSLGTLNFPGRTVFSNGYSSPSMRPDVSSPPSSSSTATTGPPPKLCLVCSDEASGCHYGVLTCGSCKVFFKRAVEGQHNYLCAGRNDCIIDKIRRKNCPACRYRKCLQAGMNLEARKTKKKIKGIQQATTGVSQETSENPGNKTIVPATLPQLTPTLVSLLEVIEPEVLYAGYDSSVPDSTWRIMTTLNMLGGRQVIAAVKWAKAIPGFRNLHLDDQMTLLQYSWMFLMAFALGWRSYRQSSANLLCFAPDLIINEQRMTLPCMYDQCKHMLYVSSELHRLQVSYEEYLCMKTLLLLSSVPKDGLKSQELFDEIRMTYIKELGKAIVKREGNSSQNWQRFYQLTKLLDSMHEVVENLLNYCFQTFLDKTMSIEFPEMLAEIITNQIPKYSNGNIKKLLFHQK
Sequence of Cytochrome P450 1A2 (Homo sapiens) (P05177 whole entry, looked up): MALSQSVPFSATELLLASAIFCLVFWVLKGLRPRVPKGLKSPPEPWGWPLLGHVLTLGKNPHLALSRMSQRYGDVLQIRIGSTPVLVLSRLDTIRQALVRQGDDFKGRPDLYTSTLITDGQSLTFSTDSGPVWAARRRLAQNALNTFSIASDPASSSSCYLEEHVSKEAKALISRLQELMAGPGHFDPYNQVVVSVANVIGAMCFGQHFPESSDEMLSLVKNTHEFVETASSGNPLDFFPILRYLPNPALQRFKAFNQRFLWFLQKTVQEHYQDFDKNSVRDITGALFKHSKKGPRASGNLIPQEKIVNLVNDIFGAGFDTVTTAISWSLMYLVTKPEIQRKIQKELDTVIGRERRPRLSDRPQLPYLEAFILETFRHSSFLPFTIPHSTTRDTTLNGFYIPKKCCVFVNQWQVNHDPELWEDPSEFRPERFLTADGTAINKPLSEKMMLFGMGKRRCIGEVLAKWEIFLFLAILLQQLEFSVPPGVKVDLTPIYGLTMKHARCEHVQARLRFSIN

C[C@](Cc1ccc(O)c(O)c1)(NN)C(=O)O
active: Potency [2] 31.6 µM
inactive: activity change, negative = inhibition [1] -13.3% | activity change, negative = inhibition [3, 20] 8.6% | Potency [4] > 46 µM | Potency [5] > 46 µM | outcome [6]

C#CCn1c(=O)c2c(ncn2C)n(C)c1=O
inactive: activity change, negative = inhibition [1] 8.56% | Potency [2] | activity, negative = inhibition [7] 16.8% | Potency [4] > 46 µM | Potency [5] > 46 µM | outcome [6]

Nc1ccc2c3c(cccc13)C(=O)NC2=O
inactive: activity change, negative = inhibition [1] -5.58% | activity, negative = inhibition [7] -25.5% | Potency [4] > 46 µM | Potency [5] > 46 µM | outcome [6]
active: Potency [2] 1 µM

O=c1[nH]c2ccccc2c2ccccc12
inactive: activity change, negative = inhibition [1] -9.69% | activity change, negative = inhibition [3, 20] 8.86% | activity, negative = inhibition [7] -7.28% | Potency [5] > 46 µM | outcome [6]
active: Potency [2] 0.251 µM

COc1ccc(NC(=O)c2ccc(-c3ccc(-c4noc(C)n4)cc3C)cc2)cc1N1CCN(C)CC1
inactive: activity change, negative = inhibition [1] -2.61% | Potency [2] | activity, negative = inhibition [7] -18.9% | Potency [4] > 46 µM | Potency [5] > 46 µM | outcome [6]

CC(=O)C(C)=O
inactive: Potency [8] > 92 µM | Potency [9] > 92 µM | Potency [10] > 92 µM | Potency [11] > 92 µM | Potency [12] > 92 µM | Potency [13] > 92 µM | outcome [14] | outcome [15] | outcome [16] | outcome [17] | outcome [18] | outcome [19]

CC(C)(C)c1cc(/C=C(\C#N)C(N)=S)cc(C(C)(C)C)c1O
inactive: Potency [4] > 46 µM | Potency [5] > 46 µM
active: Potency [2] 12.6 µM | activity change, negative = inhibition [3, 20] -95.5%

O=C(c1ccc2c(c1)OCCO2)N1CCCCC1
active: Potency [2] 15.8 µM
inactive: activity change, negative = inhibition [3, 20] 5.58% | activity, negative = inhibition [7] 25% | Potency [5] > 46 µM | outcome [6]

COc1cc(CC(=O)O)ccc1O
inactive: Potency [2] | activity change, negative = inhibition [3, 20] 6.22% | Potency [5] > 46 µM | outcome [6]

Oc1ccc(Cn2cc[nH]c2=S)cc1
inactive: activity, negative = inhibition [7] 25% | Potency [4] > 46 µM | Potency [5] > 46 µM | outcome [6]
active: Potency [2] 6.31 µM

NOCC(=O)O
inactive: Potency [2] | activity change, negative = inhibition [3, 20] -5.75% | activity, negative = inhibition [7] 4.25% | Potency [4] > 46 µM | Potency [5] > 46 µM

Cc1cccc(C(=O)NCN2CCN(c3ccccc3C#N)CC2)c1
inactive: activity change, negative = inhibition [3, 20] -27.4% | activity, negative = inhibition [7] -3.73% | Potency [4] > 46 µM | Potency [5] > 46 µM | outcome [6]
active: Potency [2] 15.8 µM and 20 µM

CC(C)Cn1c(=O)n(C)c(=O)c2[nH]cnc21
inactive: activity change, negative = inhibition [3, 20] -7.31% | activity, negative = inhibition [7] -25.6% | Potency [4] > 46 µM | Potency [5] > 46 µM | outcome [6]
active: Potency [2] 20 µM

O=C1Nc2ccc(I)cc2/C1=C/c1cc(Br)c(O)c(Br)c1
active: Potency [2] 2.51 µM and 794 nM | activity change, negative = inhibition [3, 20] -120%
inactive: Potency [4] > 46 µM | Potency [5] > 46 µM

COc1cc(/C=C(\C#N)C(=O)c2ccc(O)c(O)c2)cc(I)c1O
inactive: activity change, negative = inhibition [3, 20] 8.66% | Potency [4] > 46 µM | Potency [5] > 46 µM
active: Potency [2] 15.8 µM

O=C(N[C@@H](Cc1ccccc1)C(=O)CCl)OCc1ccccc1
active: Potency [2] 3.16 µM | activity change, negative = inhibition [3, 20] -11.8% | activity, negative = inhibition [7] -59.3%
inactive: Potency [4] > 46 µM | Potency [5] > 46 µM | outcome [6]

CC(=O)NCCc1c[nH]c2ccc(O)cc12
inactive: activity change, negative = inhibition [3, 20] 7.32% | activity, negative = inhibition [7] -51.8% | Potency [4] > 46 µM | Potency [5] > 46 µM | outcome [6]
active: Potency [2] 15.8 µM

Cc1nc(N=Nc2cc(S(=O)(=O)O)c3cc([N+](=O)[O-])cc(S(=O)(=O)O)c3c2)c(COP(=O)(O)O)c(C=O)c1O
active: Potency [2] 39.8 µM
inactive: activity change, negative = inhibition [3, 20] 2.42% | Potency [4] > 46 µM | Potency [5] > 46 µM | outcome [6]

NC(N)=NC(N)=Nc1ccccc1
inactive: activity change, negative = inhibition [3, 20] 7.27% | activity, negative = inhibition [7] -15.1% | Potency [4] > 46 µM | Potency [5] > 46 µM | outcome [6]
inactive and 31.6 µM (active): Potency [2]

COc1ccc(-c2ccc(N)[n+](CCCC(=O)O)n2)cc1
inactive: Potency [2] | activity change, negative = inhibition ([3]; at 17.2 µM (top of the series)) 1.69% | activity change, negative = inhibition ([3]; at 38 µM (top of the series)) 4.41% | activity, negative = inhibition [7] 5.04% [at 17.2 µM] | Potency [4] > 46 µM and > 20.6 µM | Potency [5] > 46 µM and > 20.6 µM | outcome [6]

O=c1oc(Cl)c(Cl)c2ccccc12
active: Potency [2] 1 µM | activity change, negative = inhibition [3, 20] -53.3% | activity, negative = inhibition [7] 22.3%
inactive: Potency [4] > 46 µM | Potency [5] > 46 µM | outcome [6]

C=CCn1c(=O)c2c(nc(-c3ccc(S(=O)(=O)O)cc3)n2C)n(C)c1=O
inactive: Potency [2] | activity, negative = inhibition [7] 20.8% | Potency [4] > 46 µM | Potency [5] > 46 µM

CCN(CC)CCOC(=O)c1cc(Cl)c(N)cc1OC
inactive: activity, negative = inhibition [7] -0.802% | Potency [4] > 46 µM | Potency [5] > 46 µM | outcome [6]
active: Potency [2] 12.6 µM
